Reference: PubChem BioAssay (EPA / NIEHS)
The source made the active and inactive calls. The calls were made as follows: active = hit-call score of the fitted dose curve at least 0.9, where 1 is the maximum; inactive = score below 0.9.

assay: ATG_PBREM_CIS: Attagene CIS-FACTORIAL HepG2 Assay for human Phenobarbital-responsive Enhancer Module (PBREM) (AID 2282955); conditions: HepG2 PBREM cis-reporter, Attagene multiplexed transcription; actives raise or lower the signal
Method: ATG_CIS is a cell-based, multiplexed-readout assay that uses HepG2, a human liver cell line, with measurements taken at 24 hours after chemical dosing in a 24-well plate.ATG_PBREM_CIS is one of 52 assay component(s) measured or calculated from the ATG_CIS assay. It is designed to make measurements of mRNA induction, a form of inducible reporter, as detected with fluorescence intensity signals by Reverse transcription polymerase chain reaction (RT-PCR) and Capillary electrophoresis technology.Data from the assay component ATG_PBREM_CIS was analyzed into 1 assay endpoint. This assay endpoint, ATG_PBREM_CIS, was analyzed with bidirectional fitting relative to DMSO as the negative control and baseline of activity. Using a type of inducible reporter, measures of mRNA for gain or loss-of-signal activity can be used to understand the reporter gene at the transcription factor-level as they relate to the gene NR1I3. Furthermore, this assay endpoint can be referred to as a primary readout, because this assay has produced multiple assay endpoints where this one serves a reporter gene function. To generalize the intended target to other relatable targets, this assay endpoint is annotated to the nuclear receptor intended target family, where the subfamily is non-steroidal.
Human liver HepG2 cells are transiently transfected with multiple reporter transcription units (MRTUs) in 6-well plates using FuGene 6 reagent (Roche; 3 ml FuGene/1 mg DNA). The MRTU constructs are regulated by a cis-regulating element (promoter). […] A major difference between the CIS and TRANS system is that in CIS activities of endogenous TFs are measured, whereas the TRANS assay evaluates changes in activities of exogenous, chimeric NR-Gal4 proteins. […] At the end of 24 hour incubation, total RNA was isolated using TriZol reagent (Invitrogen). The isolated RNA is then reverse-transcribed using oligo(dT) primer and Mo-MLV reverse transcriptase (Invitrogen) with DNAse I (Ambion) treatment for 30 min. The one-tenth of the produced cDNA was amplified by PCR using Taq DNA polymerase (Invitrogen) and two reporter sequence-specific primers. The PCR products were fluorescently labeled by primer extension with 6-arboxyfluorescein (6-FAM) 5'-labeled reporter sequence-specific primer (2 min at 95 C, 20 s at 68 C and 10 min at 72 C) and these products were digested with 5U of HpaI (New England Biolabs) for 2h at 37 C. The fragments were purified using Qiaquick PCR columns (Qiagen), analyzed on an ABI 3130xL genetic analyzer (Applied Biosystems) with peak positions identified by using a set of X-rhodamine (ROX)-labeled MapMarker1000 molecular weight standards (BioVentures). The raw capillary electrophoresis data was processed using Attagraph software (Attagene).

| SMILES | outcome | AC50 |
| --- | --- | --- |
| CC(C)(c1ccccc1)c1cc(-n2nc3ccccc3n2)c(O)c(C(C)(C)c2ccccc2)c1 | inactive | – |
| CC(F)(F)CC(F)(F)F | inactive | – |
| Clc1cccc(Cl)c1Cl | inactive | – |
| CCCCCCCCCCCCBr | inactive | – |
| O=C(O)C1(c2ccc3c(c2)OC[C@H](Cc2ccc(-c4ccccc4)cc2)[C@H]3O)CCCC1 | inactive | – |
| O=C(N[C@H]1CN2CCC1CC2)c1ccc2c(c1)OCCO2 | inactive | – |
| O=NN1CCCCCCC1 | inactive | – |
| CCCSP(=S)(OCC)Oc1ccc(SC)cc1 (stereo not given) | – | 2140 nM (active) |
| Cc1ccc(OP(=O)(Oc2ccc(C)cc2C)Oc2ccc(C)cc2C)c(C)c1 | inactive | – |
| CC(C)(C1CCC(O)CC1)C1CCC(O)CC1 (stereo not given) | inactive | – |
| CCCCC(CC)C(=O)Cl (stereo not given) | inactive | – |
| CCOP(=O)(OCC)OC(=CCl)c1ccc(Cl)cc1Cl | – | 6620 nM (active) |
| O=C(Cl)OCCOCCOC(=O)Cl | inactive | – |
| CCCCCCCCCCCCN(C)C | inactive | – |
| CCOC(=O)CC(=O)CCl | inactive | – |
| Nc1nc(N)nc(Cl)n1 | inactive | – |
| COC(=O)Nc1cccc(OC(=O)Nc2cccc(C)c2)c1 | inactive | – |
| CC(C)(C)c1cc([N+](=O)[O-])cc(C(C)(C)C)c1O | – | 2520 nM (active) |
| CC(C)=CC1C(C(=O)OCc2cccc(Oc3ccccc3)c2)C1(C)C (stereo not given) | inactive | – |
| CN(N=O)c1ccc([N+](=O)[O-])cc1 | inactive | – |

| SMILES | outcome | AC50 |
| --- | --- | --- |
| OC[C@@H](O)[C@H]1O[C@@H]2O[C@H](C(Cl)(Cl)Cl)O[C@@H]2[C@H]1O | inactive | – |
| Cc1c([N+](=O)[O-])c(C)c([N+](=O)[O-])c(C(C)(C)C)c1[N+](=O)[O-] | inactive | – |
| CN(C1CCCCC1)C1CCCCC1 | inactive | – |
| O=[N+]([O-])c1cccc2ccccc12 | inactive | – |
| C=CC(Cl)CCl (stereo not given) | inactive | – |
| C#CCO | inactive | – |
| Nc1cccnc1 | inactive | – |
| CCCCCCCCBr | inactive | – |
| N#CCCC(Br)(C#N)CBr (stereo not given) | inactive | – |
| COP(=S)(OC)Oc1cc(Cl)c(I)cc1Cl | inactive | – |
| CCOCn1c(-c2ccc(Cl)cc2)c(C#N)c(Br)c1C(F)(F)F | inactive | – |
| C=CC(=O)NC(C)(C)CC(C)=O | inactive | – |
| c1ccc2sc(SNC3CCCCC3)nc2c1 | inactive | – |
| Cc1cc(C(C)(C)c2ccc(O)c(C)c2)ccc1O | – | 18100 nM (active) |
| Brc1ccc(Oc2c(Br)cc(Br)cc2Br)c(Br)c1 | inactive | – |
| COC(F)(C(F)(F)C(F)(F)F)C(F)(C(F)(F)F)C(F)(F)F (stereo not given) | inactive | – |
| CCC[CH2][Sn]([CH2]CCC)([CH2]CCC)[CH2]CCC | – | 2900 nM (active) |
| Nc1ccc(N)cc1 | inactive | – |
| CCC(C)(C#N)N=NC(C)(C#N)CC (stereo not given) | inactive | – |
| Clc1cnc(Oc2ccc(Oc3ncc(Cl)cc3Cl)cc2)c(Cl)c1 | inactive | – |
